According to PubChem BioAssay (NCATS):
Inconclusive results are not listed. Active and inactive are the calls of the source. Calls follow the shape of the dose curve; as a rule, active = well fitted cell-killing curve with a large enough effect; inconclusive = small, poorly fitted or top-dose-only effect, or effect the other way; inactive = no such curve, though single readings can be large or run the other way.

How the values were obtained:
[1] = Quantitative High-Throughput drug screen in 47 multiple myeloma cell lines against the NCATS MIPE library collection: MM1S_ATCC cell viability assay (AID 1918980); also: nearly all actives have a fitted effect of over 45% in size
How it was run: (§1)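 Viability after 48 h drug exposure was measured as ATP-dependent luminescence. Cells, 500 per well, sat at 37 °C under 5% CO2; DMSO wells set 100%, media-only wells 0%.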

[2] = Quantitative High-Throughput drug screen in 47 multiple myeloma cell lines against the NCATS MIPE library collection: MM1R_ATCC cell viability assay (AID 1918981); also: nearly all actives have a fitted effect of over 35% in size
How it was run: as §1

[3] = Quantitative High-Throughput drug screen in 47 multiple myeloma cell lines against the NCATS MIPE library collection: KMS28PE_JCRB cell viability assay (AID 1918983); also: nearly all actives have a fitted effect of over 35% in size
How it was run: as §1

[4] = Quantitative High-Throughput drug screen in 47 multiple myeloma cell lines against the NCATS MIPE library collection: L363_DSMZ cell viability assay (AID 1918984); also: nearly all actives have a fitted effect of over 40% in size
How it was run: as §1

[5] = Quantitative High-Throughput drug screen in 47 multiple myeloma cell lines against the NCATS MIPE library collection: OCIMY7_PLB cell viability assay (AID 1918987); conditions: OCI-MY7 myeloma viability, CellTiter-Glo ATP, 48 h; viability (% of DMSO): at 45.8 µM (top of the series); also: nearly all actives have a fitted effect of over 65% in size
How it was run: as §1

[6] = Quantitative High-Throughput drug screen in 47 multiple myeloma cell lines against the NCATS MIPE library collection: OPM1_PLB cell viability assay (AID 1918989); also: nearly all actives have a fitted effect of over 40% in size
How it was run: as §1

[7] = Quantitative High-Throughput drug screen in 47 multiple myeloma cell lines against the NCATS MIPE library collection: U266_ATCC cell viability assay (AID 1919864); also: nearly all actives have a fitted effect of over 35% in size
How it was run: as §1

[8] = Quantitative High-Throughput drug screen in 47 multiple myeloma cell lines against the NCATS MIPE library collection: XG6_PLB cell viability assay (AID 1919865); also: nearly all actives have a fitted effect of over 40% in size
How it was run: as §1

[9] = Quantitative High-Throughput drug screen in 47 multiple myeloma cell lines against the NCATS MIPE library collection: VP6_DJ cell viability assay (AID 1919867); also: nearly all actives have a fitted effect of over 40% in size
How it was run: as §1

[10] = Quantitative High-Throughput drug screen in 47 multiple myeloma cell lines against the NCATS MIPE library collection: PE2_PLB cell viability assay (AID 1919869); also: nearly all actives have a fitted effect of over 35% in size
How it was run: as §1

[11] = Quantitative High-Throughput drug screen in 47 multiple myeloma cell lines against the NCATS MIPE library collection: RPMI8226_ATCC cell viability assay (AID 1919871); also: nearly all actives have a fitted effect of over 30% in size
How it was run: as §1

[12] = Quantitative High-Throughput drug screen in 47 multiple myeloma cell lines against the NCATS MIPE library collection: KMS34_JCRB cell viability assay (AID 1918985); also: nearly all actives have a fitted effect of over 40% in size
How it was run: as §1

[13] = Quantitative High-Throughput drug screen in 47 multiple myeloma cell lines against the NCATS MIPE library collection: SKMM1_PLB cell viability assay (AID 1919863); conditions: SKMM1 myeloma viability, CellTiter-Glo ATP, 48 h; viability: stronger effect = lower value; also: nearly all actives have a fitted effect of over 35% in size
How it was run: as §1

[14] = Quantitative High-Throughput drug screen in 47 multiple myeloma cell lines against the NCATS MIPE library collection: XG1_PLB cell viability assay (AID 1919866); also: nearly all actives have a fitted effect of over 35% in size
How it was run: as §1

[15] = Quantitative High-Throughput drug screen in 47 multiple myeloma cell lines against the NCATS MIPE library collection: PCM6_Riken cell viability assay (AID 1919870); also: nearly all actives have a fitted effect of over 30% in size
How it was run: as §1

[16] = Quantitative High-Throughput drug screen in 47 multiple myeloma cell lines against the NCATS MIPE library collection: OPM2_DSMZ cell viability assay (AID 1919872); also: nearly all actives have a fitted effect of over 30% in size
How it was run: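 Viability readout: CellTiter-Glo luminescence following 5 min room-temperature incubation with reagent. Prior exposure: 48 h, 37C, humidified 5% CO2, 500 cells per well.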

[17] = Quantitative High-Throughput drug screen in 47 multiple myeloma cell lines against the NCATS MIPE library collection: OCIMY5_PLB cell viability assay (AID 1918988); also: nearly all actives have a fitted effect of over 65% in size
How it was run: as §1

[18] = Quantitative High-Throughput drug screen in 47 multiple myeloma cell lines against the NCATS MIPE library collection: UTMC2_PLB cell viability assay (AID 1919868); conditions: CellTiter-Glo ATP luminescence, 48 h; viability (% of DMSO control): at 45.8 µM (top of the series); also: nearly all actives have a fitted effect of over 55% in size
How it was run: as §1

[19] = Quantitative High-Throughput drug screen in 47 multiple myeloma cell lines against the NCATS MIPE library collection: LP1_DSMZ cell viability assay (AID 1918982); also: nearly all actives have a fitted effect of over 35% in size
How it was run: as §1
Potency is read from the fitted curve at half-maximal effect.

O=C1CSC(=O)N1C(CCc1ccncc1)COc1ccc(-c2cccc([N+](=O)[O-])c2)cc1 (stereo unspecified)
inactive: Potency [4]
active: Potency [1] 0.935 µM | Potency [2] 2.35 µM | Potency [3] 9.35 µM | Potency [5] 20.9 µM | Potency [6] 16.6 µM | Potency [7] 8.33 µM | Potency [8] 13.2 µM | Potency [9] 4.18 µM | Potency [10] 16.6 µM | Potency [11] 7.43 µM

CC(=O)OCC(=O)[C@@]12N=C(C)O[C@H]1C[C@H]1[C@@H]3CCC4=CC(=O)C=C[C@]4(C)[C@@H]3[C@@H](O)C[C@@]12C
inactive: Potency [2] | Potency [3] | Potency [12] | Potency [6] | viability [13] 135% | Potency [10] | Potency [16]
active: Potency [1] 5.9 µM | Potency [14] 16.6 µM | Potency [15] 11.8 µM | Potency [11] 0.469 µM

CNC(=O)c1cccc(-c2ccc3c(N4CCOC[C@H]4C)nc(N4CCOC[C@H]4C)nc3n2)c1
active: Potency [1] 0.0833 µM | Potency [3] 0.0187 µM | Potency [4] 0.0118 µM | Potency [12] 0.059 µM | viability (% of DMSO) [5] 66.1% | Potency [17] 5.9 µM | Potency [6] 0.105 µM | Potency [13] 0.0662 µM | Potency [7] 0.469 µM | Potency [8] 0.0833 µM | Potency [14] 0.0118 µM | Potency [9] 0.0132 µM | Potency [18] 0.059 µM | Potency [10] 0.0833 µM | Potency [15] 0.118 µM | Potency [11] 0.0209 µM | Potency [16] 0.105 µM

COc1cc(CCc2cc(NC(=O)c3ccc(N4C[C@@H](C)N[C@@H](C)C4)cc3)n[nH]2)cc(OC)c1
active: Potency [1] 20.9 µM | Potency [2] 26.4 µM | Potency [3] 13.2 µM | Potency [12] 16.6 µM | Potency [5] 18.7 µM | Potency [17] 16.6 µM | Potency [6] 14.8 µM | Potency [7] 20.9 µM | Potency [8] 8.33 µM | Potency [14] 14.8 µM | Potency [9] 7.43 µM | Potency [18] 4.18 µM | Potency [10] 11.8 µM | Potency [15] 13.2 µM | Potency [11] 18.7 µM | Potency [16] 13.2 µM

COC(=O)C1C2CC3c4[nH]c5cc(OC)ccc5c4CCN3CC2CC(OC(=O)c2cc(OC)c(OC)c(OC)c2)C1OC (stereo unspecified)
inactive: Potency [16]
active: Potency [1] 14.8 µM | Potency [2] 13.2 µM | Potency [3] 14.8 µM | Potency [5] 16.6 µM | Potency [17] 16.6 µM | Potency [6] 23.5 µM | Potency [7] 23.5 µM | Potency [10] 14.8 µM | Potency [15] 16.6 µM | Potency [11] 16.6 µM

Cc1ccc(-n2[nH]c(C)c(N=Nc3cccc(-c4cccc(C(=O)O)c4)c3O)c2=O)cc1C
inactive: Potency [4]
active: Potency [1] 18.7 µM | Potency [19] 16.6 µM | Potency [7] 20.9 µM | Potency [14] 23.5 µM | Potency [10] 26.4 µM

Cc1[nH]c(C=C2C(=O)Nc3ccccc32)c(C)c1CCC(=O)O
active: Potency [1] 0.0833 µM | Potency [2] 0.526 µM | Potency [4] 9.35 µM | Potency [17] 18.7 µM | Potency [6] 23.5 µM | Potency [7] 5.26 µM | Potency [8] 0.372 µM | Potency [9] 13.2 µM | Potency [18] 0.935 µM | Potency [10] 9.35 µM | Potency [15] 10.5 µM

C=CC(=O)Nc1cc(NC(=O)c2ccc(C)c(NC(=O)c3ccno3)c2)cc(C(F)(F)F)c1
active: Potency [1] 16.6 µM | Potency [2] 20.9 µM | Potency [5] 16.6 µM | Potency [17] 18.7 µM | Potency [6] 23.5 µM | Potency [13] 18.7 µM | Potency [7] 20.9 µM | Potency [8] 16.6 µM | Potency [14] 14.8 µM | Potency [9] 16.6 µM | Potency [18] 20.9 µM | Potency [10] 16.6 µM | Potency [15] 16.6 µM | Potency [11] 23.5 µM

O=C(NCc1ccccc1)[C@H](Cc1ccccc1)NC(=O)[C@@H]1O[C@@H]1C(=O)NCCc1ccc(O)cc1
inactive: Potency [3] | Potency [5] | viability [13] 128% | Potency [9]
active: Potency [1] 1.18 µM | Potency [2] 10.5 µM | Potency [4] 16.6 µM | Potency [14] 14.8 µM | Potency [10] 23.5 µM

NS(=O)(=O)OC[C@@H]1C[C@@H](n2ccc3c(N[C@H]4CCc5ccccc54)ncnc32)C[C@H]1O
active: Potency [1] 2.64 µM | Potency [19] 0.662 µM | Potency [3] 0.935 µM | Potency [5] 0.743 µM | Potency [17] 16.6 µM | Potency [6] 16.6 µM | Potency [13] 1.05 µM | Potency [7] 8.33 µM | Potency [14] 0.332 µM | Potency [15] 6.62 µM
inactive: Potency [16]

c1ccc2c(Oc3nc(Nc4ccc(N5CCOCC5)cc4)c4ncn(C5CCCCC5)c4n3)cccc2c1
active: Potency [5] 14.8 µM | Potency [17] 18.7 µM | Potency [14] 18.7 µM | Potency [9] 14.8 µM
inactive: Potency [1] | Potency [3] | Potency [6] | Potency [10] | Potency [15] | Potency [11] | Potency [16]

Cc1cnc(NC(=O)Nc2cc(Br)c(C)cc2OC[C@@H]2CNCCO2)cn1
active: Potency [1] 0.662 µM | Potency [2] 0.743 µM | Potency [3] 13.2 µM | Potency [17] 1.48 µM | Potency [6] 0.526 µM | Potency [8] 0.743 µM | Potency [14] 1.66 µM | Potency [9] 4.69 µM | Potency [18] 1.48 µM | Potency [10] 1.87 µM | Potency [15] 10.5 µM

Cn1c(Nc2ccc(C(F)(F)F)cc2)nc2cc(Oc3ccnc(-c4ncc(C(F)(F)F)[nH]4)c3)ccc21
active: Potency [1] 9.35 µM | Potency [3] 23.5 µM | Potency [4] 16.6 µM | Potency [6] 16.6 µM | Potency [13] 20.9 µM | Potency [7] 6.62 µM | Potency [8] 5.9 µM | Potency [9] 13.2 µM | Potency [18] 16.6 µM | Potency [10] 16.6 µM | Potency [15] 1.87 µM | Potency [11] 16.6 µM
